# This is a sample that favours compounds with a hit; in the whole collection about 14% have one here.
# HCMV inh – qHTS Assay for inhibitors of the human cytomegalovirus (HCMV); HFF cells, HCMV-luciferase reporter, 72 h; hits give low values; activity change, negative = inhibition, % at 57.5 µM; AID 1259415, 2018; 410,000 compounds, 4.5% hits; in the data active means activity change below about -60%; inconclusive means no clear call, values can overlap the other calls; inactive means above about -39%
#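 Compounds were evaluated in HFFs infected with an HCMV luciferase reporter virus (MOI 1 PFU/cell). Luciferase in lysates collected 72 h post infection served as the replication measure.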
# Pf growth 48h – Primary qHTS for delayed death inhibitors of the malarial parasite plastid, 48 hour incubation | 310,000 compounds, 5.9% hits | Potency, µM (top dose mostly 28.7 µM), without a hit: at the top dose activity change, negative = inhibition, usual class: inhibitors | P. falciparum luciferase growth in erythrocytes, 48 h; further: potency means the concentration at half of the fitted maximal effect
#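 A one-generation exposure of luciferase-tagged malaria parasites in RPMI 1640/Albumax erythrocyte culture, 37 C and 5% CO2. Inhibition is inferred from decreased luminescence after adding detection reagent.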
# Sm TGR inh – qHTS Assay for the Inhibitors of Schistosoma Mansoni Peroxiredoxins | purified TGR, DTNB reduction, TNB absorbance 405 nm | 360,000 compounds, 3% hits | Potency, µM (titrated, usually from 114 µM), for inactives: at the highest dose activity change, negative = inhibition, most hits filed as inhibitors | Schistosoma mansoni thioredoxin glutathione reductase (TGR), Q962Y6 | AID 485364, 2010; further: potency means the concentration at half of the fitted maximal effect; nearly all actives have a fitted effect of over 60% in size
#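 TGR 20 nM + NADPH 100 uM (dispensed conc.), cpd preinc 15 min RT; start with NADPH (500 uM addition) then DTNB (15 mM addition). Kinetic TNB absorbance, 405 nm filter. Four-parameter Hill fit across titration.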
# Pf growth 96h – Primary qHTS for delayed death inhibitors of the malarial parasite plastid, 96 hour incubation. P. falciparum luciferase reporter growth, 96 h. Potency, µM (doses to about 28.7 µM), without a hit: top-dose activity change, negative = inhibition, hits mostly inhibitors. 320,000 compounds, 6.9% hits; further: potency means the concentration at half of the fitted maximal effect
#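 Readout is luminescence from an integrated firefly luciferase in P. falciparum. Red cells, 2% hematocrit and 0.05% parasitemia final, were cultured with compound through two parasite generations (96 hours) at 37 C, 5% CO2.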
# FBPA Giardia inh – qHTS Assay for Inhibitors of Fructose-1,6-bisphosphate Aldolase from Giardia Lamblia; purified Giardia FBPA; Potency, µM (top dose mostly 59.6 µM), inactives show at the top dose activity, negative = inhibition, actives largely listed as inhibitors; 290,000 compounds, 0.71% hits; AID 2451, 2010; further: potency means the concentration at half of the fitted maximal effect; nearly all actives have a fitted effect of over 55% in size
# Target sequence (A8B2U2 whole entry, looked up): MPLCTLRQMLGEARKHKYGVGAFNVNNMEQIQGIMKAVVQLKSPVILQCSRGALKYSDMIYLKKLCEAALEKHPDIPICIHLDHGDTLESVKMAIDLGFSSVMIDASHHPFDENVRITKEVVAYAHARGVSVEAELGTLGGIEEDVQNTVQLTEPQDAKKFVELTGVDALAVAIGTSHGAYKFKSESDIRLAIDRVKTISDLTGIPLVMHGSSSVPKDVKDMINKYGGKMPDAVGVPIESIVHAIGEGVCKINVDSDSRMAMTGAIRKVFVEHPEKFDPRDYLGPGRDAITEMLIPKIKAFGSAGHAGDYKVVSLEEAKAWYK
#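 Giardia FBPA (40 nM reagent) was preincubated 10 min at RT with compound (up to 57.5 uM final), then substrate plus GAPDH/TPI/NAD/arsenate coupling system with diaphorase/resazurin was added; resorufin fluorescence (525/598 nm) was read after 20 min.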
# An asterisk follows results filed as active; ? = inconclusive; nt = no result shown; [ ] = remark or other dose. Unless noted, the call rests on the fitted dose curve; in most records, active means well fitted curve in the direction sought with a large enough effect; inconclusive means small, poorly fitted or top-dose-only effect, or another doubt; inactive means no such curve, though single readings can be large; an effect the other way counts as inactive or inconclusive. On the % scale 0 is the no-effect control and ±100 the full control effect.
SMILES,HCMV inh,Pf growth 48h,Sm TGR inh,Pf growth 96h,FBPA Giardia inh
COc1cc(NC(=O)c2ccc(C)cc2C)ccc1NC(=O)c1cc2ccccc2o1,-82*,56%,0%,?,-3%
O=C(CCCN1C(=O)c2ccccc2C1=O)NCCCN1CCOCC1,33,-4%,-8%,nt,2%
Cc1cc(C)cc(NC(=S)NC2CC3CCC(C2)N3Cc2ccco2)c1 (stereo not given),-40,?,-32%,2.3µM*,1%
CCCCOc1cccc(C(=O)Nc2cccc(-c3nc4ncccc4o3)c2C)c1,?,nt,0%,nt,nt
CCN1C(=O)[C@@H]2[C@@H](c3ccc(-c4ccc(C(C)=O)cc4)cc3)N3CCC[C@@]3(C(=O)OC)[C@@H]2C1=O,31,9.3µM*,-28%,?,nt
Cc1cccc(NC(=O)CCS(=O)(=O)c2ccc3c(c2)oc(=O)n3C)c1,-22,5%,?,8.3µM*,nt
CC1CC(C)(C)Nc2ccc(OC(=O)c3ccco3)cc21 (stereo not given),-107*,?,-32%,-12%,nt
CN1CCc2cc(O)cc3c2C1Cc1ccc(O)c(O)c1-3 (stereo not given),nt,nt,nt,nt,14µM*
CCCCNC(=O)C1(C)CCN1C(=O)c1ccc(C)c(F)c1 (stereo not given),4,nt,nt,nt,nt
O=C(O)/C=C\C(=O)Nc1ccccc1C(=O)N1CCN(c2ccc(Cl)cc2)CC1,39,-20%,50µM*,nt,8%
Cc1ccc(N=C2N=C(N)c3ccccc32)cc1C,-63*,nt,nt,nt,nt
Cn1cnc(S(=O)(=O)N2CCCCC2c2cc(C(=O)NCc3ccc(F)cc3)no2)c1 (stereo not given),-15,nt,nt,nt,nt
Cc1cc2c(Nc3cccc(O)c3)ncnc2s1,13,366%,-8%,9%,-15%
O=C1CC2(CCCC2)CC(=O)N1CCCCNC[C@H]1COc2ccccc2O1,nt,nt,nt,nt,1%
O=C(N/N=C/c1ccc([N+](=O)[O-])o1)c1ccc(NS(=O)(=O)c2cccs2)cc1,-33,3.7µM*,35µM*,0.93µM*,-7%
O=C1NC2C3CC(c4ccccc43)C12 (stereo not given),-70*,nt,nt,nt,nt
COc1ccc(NC(=O)CS(=O)CC(=O)Nc2ccc(NC(C)=O)cc2)cc1 (stereo not given),-11,8%,-1%,?,6%
CC(=O)Nc1cc(-c2cccc(C(=O)NCCN(C)C)c2)cn2c(-c3cccc(C(F)(F)F)c3)cnc12,-100*,nt,nt,nt,nt
CCOC(=O)Cc1csc(NC(=O)Nc2cccc(OC)c2)n1,51,?,7%,10µM*,-4%
FC(F)(F)c1ccc(-c2cccc3c2C2CC3CCN2C(=S)NCCc2ccccc2)cc1 (stereo not given),1,nt,nt,nt,nt
CCOC(=O)/C(C(C)=O)=C1/OC(=O)c2ccccc21,-32,nt,11µM*,31%,4%
CCC1=C2CC[C@H]3C(=O)N(CC(=O)OC)C(=O)[C@H]3[C@H]2[C@@]2(C)C(=NCCc3c[nH]c4ccccc34)OC(=O)N2C1=O,nt,nt,nt,nt,-2%
CCc1cc(=O)oc2c(C)c(OS(C)(=O)=O)ccc12,38,nt,nt,nt,nt
CCN1C(=O)[C@H]2[C@@H](c3ccc(-c4ccc(C(C)=O)cc4)cc3)N3CCCC[C@@]3(C(=O)OC)[C@H]2C1=O,12,?,-15%,12µM*,nt
Cc1ccc(N2C(=O)CC(Cc3cccc(C)c3)C2=O)cc1 (stereo not given),-6,10%,0%,0.29µM*,0%
SMILES,HCMV inh,Pf growth 48h,Sm TGR inh,Pf growth 96h,FBPA Giardia inh
O=C1C(=C2CCc3ccccc32)Cc2ccccc21,99,nt,nt,nt,nt
O=C(NCCSc1c[nH]c2ccccc12)c1ccc(Br)o1,-3,-6%,3%,2.1µM*,-1%
COc1ccccc1C(=O)NNC(=O)c1ccc(NS(=O)(=O)c2cccs2)cc1,48,36%,0%,9%,nt
O=C(NCc1ccco1)c1ccccc1SCC(=O)N1CCCC1,-17,?,3%,-10%,nt
O=C(CCN1C(=O)/C(=C\c2ccccc2)SC1=S)NCCCN1CCOCC1,?,13µM*,-12%,7.4µM*,nt
Cc1ccc(-c2csc3ncnc(Sc4nnc(CN5CCCCCC5=O)o4)c23)cc1,-70*,12µM*,-30%,15µM*,5%
C=CCOc1ccc(Br)cc1CNC(C)(C)CO,9,-8%,nt,10%,0%
CN1CCC(NC(=O)c2cccc(Oc3ccccc3)c2)CC1,-19,-1%,0%,10%,5%
CC1(C)CC(=O)c2c(S(C)(=O)=O)sc(Br)c2C1,-60*,?,16µM*,?,6%
O=C1c2ccccc2C(=O)N1CCC(=O)N1CCCc2ccccc21,-16,3%,22%,23%,6%
COc1ccc(N2C(=O)/C(=C\c3ccco3)N=C2SCC(=O)NC(C)C)cc1Cl,-19,-30%,0%,?,-12%
CCCCC(=O)Nc1cccc(-c2nc3ncccc3o2)c1C,-39,21%,-2%,-17%,2%
Cc1cc2c(c(C)c1Cl)C(c1ccc3c(c1)OCO3)CC(O)(c1ccccc1)O2 (stereo not given),nt,nt,nt,nt,-10%
c1ccc(C(c2ccccc2)N2CCN(Cc3nc(-c4cnccn4)no3)CC2)cc1,12,?,25µM*,?,4%
CCCCC1=CC2=C(c3ccco3)C(=O)C(C)(OC(=O)c3ccc(OC)cc3)C(=O)C2=CN1CCN1CCOCC1 (stereo not given),nt,?,45µM*,10µM*,?
O=C(NCc1ccc(F)cc1)C1CCN(S(=O)(=O)c2ccc(Br)s2)CC1,-38,9.3µM*,-4%,?,5%
Cc1cccc(N2CCN(C3=NC(=O)C(Cc4ccccc4)S3)CC2)c1 (stereo not given),-24,-14%,-5%,12µM*,3%
COc1ccc(/C(N)=N/OC(=O)c2ccc(OC)c([N+](=O)[O-])c2)cc1OC,-21,?,25%,32%[5.75 µM],4%
COc1ccc(OCC(=O)N2CCN(S(=O)(=O)c3ccc4c(c3)OCCO4)CC2)cc1,-8,nt,nt,nt,nt
Cc1ccccc1OCC(=O)Nc1ccc2[nH]ncc2c1,-16,23%,-17%,12µM*,11%
Cc1cccc(NC(=O)C2CCCN2S(=O)(=O)c2ccc(Cl)cc2)n1 (stereo not given),-25,3%,1%,4%,nt
O=C(NCC(c1ccco1)N1CCN(c2ccccc2F)CC1)C(=O)NC1CCCCC1 (stereo not given),-8,-10%,0%,?,nt
COCCn1c(C)cc(/C=C(\C#N)C(=O)OCC(=O)Nc2ccc(S(N)(=O)=O)cc2)c1C,-1,-30%,40µM*,?,nt
Cc1nc(-c2ccc(F)cc2)sc1CCNC(=O)c1cccs1,13,nt,-10%,nt,nt
